The source of these data is PubChem BioAssay (EPA / NIEHS).

Each structure is given as a SMILES string. Active and inactive are the calls of the source. Rule for the calls: active = hit-call score of the fitted dose curve at least 0.9, where 1 is the maximum; inactive = score below 0.9.

Details in all cases: mRNA level, 48 h; actives raise or lower the signal
Read-out in assay [1]: Glutathione S-transferase M3 (GSTM3), GSTM3 (gene 2947)
In words: LTEA_HepaRG_GSTM3: Life Technologies and Expression Analysis (LTEA) Assay for Glutathione S-transferase M3 (GSTM3) using HepaRG (AID 2283501). In short, it runs like this:
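HepaRG, plated 48 h, then serum-free induction medium; test chemical 48 h, duplicate; 100 uM top, half-log x8, 0.5% DMSO. Read-out: GSTM3 mRNA (TaqMan qRT-PCR, Fluidigm array). Bidirectional fit vs DMSO.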

Read-out in assay [2]: Heat shock 70 kDa protein 1 (HSPA1A), gene 3303
Put plainly: LTEA_HepaRG_HSPA1A: Life Technologies and Expression Analysis (LTEA) Assay for Heat shock 70 kDa protein 1 (HSPA1A) using HepaRG (AID 2283502). In short, it runs like this:
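Readout is HSPA1A transcript level by microfluidic qRT-PCR, normalized to three housekeeping genes and analysed for gain or loss of signal relative to 0.5% DMSO. Human HepaRG cultures received test chemicals for 48 h at up to 100 uM.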

Read-out in assay [3]: Hypoxia-inducible factor 1-alpha (Homo sapiens) (UniProt Q16665)
Put plainly: LTEA_HepaRG_HIF1A: Life Technologies and Expression Analysis (LTEA) Assay for Hypoxia-inducible factor 1 (HIF1A) Trancription factor using HepaRG (AID 2283503). An outline of the steps:
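Differentiated HepaRG cells in serum-free induction medium exposed 48 h, in duplicate, to 8-point half-log series from 100 uM in 0.5% DMSO. HIF1A mRNA measured by TaqMan qRT-PCR, normalized to ACTB/GAPDH/POLR2A, fitted bidirectionally versus DMSO.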

Read-out in assay [4]: 3-Hydroxy-3-Methylglutaryl-CoA Synthase 2 (HMGCS2), HMGCS2 (gene 3158)
In words: LTEA_HepaRG_HMGCS2: Life Technologies and Expression Analysis (LTEA) Assay for 3-Hydroxy-3-Methylglutaryl-CoA Synthase 2 (HMGCS2) using HepaRG (AID 2283504). In short, it runs like this:
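HepaRG, plated 48 h then switched to serum-free induction media; cmpd 8-pt, max 100 uM, 1/2-log, 0.5% DMSO, n=2, 48 h. HMGCS2 mRNA by Fluidigm TaqMan qRT-PCR, ACTB/GAPDH/POLR2A norm; bidirectional fit vs DMSO.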

Read-out in the next assay: HGF (gene 3082)
In words: LTEA_HepaRG_HGF: Life Technologies and Expression Analysis (LTEA) Assay for Hepatocyte Growth Facto (HGF) using HepaRG (AID 2283505). An outline of the steps: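 Read-out is HGF transcript level by qRT-PCR, normalized to three housekeeping genes, fitted bidirectionally against 0.5% DMSO vehicle. Human HepaRG cells received test chemicals for 48 h at up to 100 uM.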

Read-out in assay [5]: Insulin Like Growth Factor 1 (IGF1), IGF1 (gene 3479)
Put plainly: LTEA_HepaRG_IGF1: Life Technologies and Expression Analysis (LTEA) Assay for Insulin Like Growth Factor 1 (IGF1) using HepaRG (AID 2283506). An outline of the steps: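 HepaRG, plated 48 h, then switched to serum-free induction media; test chemical 8-pt half-log from 100 uM (0.5% DMSO), duplicate, 48 h. Lysis in RLT, TaqMan qRT-PCR, norm. ACTB/GAPDH/POLR2A. Bidirectional fit vs DMSO.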

Read-out in assay [6]: Insulin-like growth factor-binding protein 1 (IGFBP1), IGFBP1 (gene 3484)
In words: LTEA_HepaRG_IGFBP1: Life Technologies and Expression Analysis (LTEA) Assay for Insulin-like growth factor-binding protein 1 (IGFBP1) using HepaRG (AID 2283508). An outline of the steps:
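Thawed HepaRG cells are plated for 48 h, switched to serum-free induction medium, then dosed in duplicate for another 48 h (100 uM top, half-log steps). Lysates in RLT go to qRT-PCR, and gain or loss of signal is fitted relative to vehicle.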

Read-out in assay [7]: Interleukin 6 (IL6), IL6 (gene 3569)
In words: LTEA_HepaRG_IL6: Life Technologies and Expression Analysis (LTEA) Assay for Interleukin 6 (IL6) using HepaRG (AID 2283509). In short, it runs like this:
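Differentiated human HepaRG cells, plated 48 h then switched to serum-free induction medium, were exposed in duplicate for 48 h to eight half-log concentrations up to 100 uM in 0.5% DMSO. IL6 mRNA measured by qRT-PCR, normalized to ACTB/GAPDH/POLR2A.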

Read-out in assay [8]: Potassium channel subfamily K member 1 (KCNK1), KCNK1 (gene 3775)
Put plainly: LTEA_HepaRG_KCNK1: Life Technologies and Expression Analysis (LTEA) Assay for Potassium channel subfamily K member 1 (KCNK1) using HepaRG (AID 2283511). In short, it runs like this:
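Differentiated human HepaRG cells in serum-free induction medium were exposed in duplicate for 48 h to 8 half-log concentrations up to 100 uM in 0.5% DMSO. KCNK1 mRNA was measured by TaqMan qRT-PCR, normalized to ACTB, GAPDH and POLR2A, and fitted bidirectionally versus DMSO.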

Read-out in assay [9]: Keratin 19 (KRT19), KRT19 (gene 3880)
In words: LTEA_HepaRG_KRT19: Life Technologies and Expression Analysis (LTEA) Assay for Keratin 19 (KRT19) using HepaRG (AID 2283512). An outline of the steps: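 KRT19 transcript levels, measured by Fluidigm qRT-PCR against three housekeeping genes, are fitted for gain or loss of signal relative to DMSO. Human HepaRG cells receive test chemicals (top 100 uM, half-log steps, 0.5% DMSO) for 48 hours.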

Read-out in assay [10]: JUN Transcription Factor, JUN (gene 3725)
Put plainly: LTEA_HepaRG_JUN: Life Technologies and Expression Analysis (LTEA) Assay for JUN Transcription Factor using HepaRG (AID 2283513). An outline of the steps:
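Cells plated 48 h, medium switched to serum-free induction medium, then dosed 48 h (100 uM top, half-log dilutions, 0.5% DMSO). RNA isolated; JUN measured by qRT-PCR against three housekeeping genes; gain or loss fitted relative to DMSO.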

Read-out in assay [11]: Lipase C (LIPC), LIPC (gene 3990)
In words: LTEA_HepaRG_LIPC: Life Technologies and Expression Analysis (LTEA) Assay for Lipase C (LIPC) using HepaRG (AID 2283514). In short, it runs like this: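 Differentiated human HepaRG cells in serum-free induction medium were exposed in duplicate for 48 h to eight concentrations (top 100 uM, half-log steps, 0.5% DMSO). LIPC mRNA was quantified by TaqMan qRT-PCR, normalized to ACTB, GAPDH and POLR2A, with bidirectional fitting versus DMSO.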

Read-out in assay [12]: Lipoprotein lipase (LPL), LPL (gene 4023)
Put plainly: LTEA_HepaRG_LPL: Life Technologies and Expression Analysis (LTEA) Assay for Lipoprotein lipase (LPL) using HepaRG (AID 2283515). An outline of the steps: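 Differentiated human HepaRG cells in serum-free induction medium were exposed in duplicate for 48 h to eight half-log concentrations (top 100 uM) in 0.5% DMSO. LPL mRNA was quantified by TaqMan qRT-PCR, normalized to ACTB, GAPDH and POLR2A.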

Read-out in assay [13]: MicroRNA 122 (MIR122), gene 406906
Put plainly: LTEA_HepaRG_MIR122: Life Technologies and Expression Analysis (LTEA) Assay for MicroRNA 122 (MIR122) using HepaRG (AID 2283516). Note: the transcript read is the microRNA miR-122. In short, it runs like this:
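HepaRG plated 48 h, switched to serum-free induction medium, then treated in duplicate for 48 h (100 uM top, half-log steps, 0.5% DMSO vehicle). RNA isolated, qRT-PCR performed, concentration-response fitted both directions relative to DMSO.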

Read-out in assay [14]: matrix metalloproteinase-10 (MMP10), MMP10 (gene 4319)
Put plainly: LTEA_HepaRG_MMP10: Life Technologies and Expression Analysis (LTEA) Assay for matrix metalloproteinase-10 (MMP10) using HepaRG (AID 2283517). In short, it runs like this: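 HepaRG, collagen I, ~100,000 cells/well; serum-free induction medium; 48 h exposure, duplicate, 8-pt half-log to 100 uM, 0.5% DMSO. Readout: TaqMan qRT-PCR, normalized to ACTB/GAPDH/POLR2A; bidirectional fit vs DMSO.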

Read-out in another assay: MYC, MYC (gene 4609)
In words: LTEA_HepaRG_MYC: Life Technologies and Expression Analysis (LTEA) Assay for MYC using HepaRG (AID 2283518). An outline of the steps: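 HepaRG, ~100,000 cells/well, collagen I; 48 h plating; serum-free induction medium; 48 h dosing, duplicate, 100 uM top, half-log, 0.5% DMSO; total RNA → qRT-PCR MYC; gain/loss fit vs DMSO.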

Read-out in assay [15]: matrix metalloproteinase-3 (MMP3), MMP3 (gene 4314)
In words: LTEA_HepaRG_MMP3: Life Technologies and Expression Analysis (LTEA) Assay for matrix metalloproteinase-3 (MMP3) using HepaRG (AID 2283519). In short, it runs like this:
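Differentiated human HepaRG cells, plated 48 h on collagen I, were exposed in duplicate for 48 h in serum-free induction medium to eight half-log concentrations up to 100 uM in 0.5% DMSO. MMP3 mRNA was quantified by TaqMan qRT-PCR, normalised to ACTB, GAPDH and POLR2A.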

Read-out in assay [16]: Paternally Expressed 10 (PEG10), PEG10 (gene 23089)
Put plainly: LTEA_HepaRG_PEG10: Life Technologies and Expression Analysis (LTEA) Assay for Paternally Expressed 10 (PEG10) using HepaRG (AID 2283520). An outline of the steps: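 HepaRG, 48 h post-plating → serum-free induction medium → 48 h chemical exposure (duplicate, 8-pt, max 100 uM, half-log, 0.5% DMSO) → lysis in RLT → TaqMan qRT-PCR for PEG10, ACTB/GAPDH/POLR2A normalisation.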

Read-out in assay [17]: Intercellular Adhesion Molecule 1 (ICAM1), ICAM1 (gene 3383)
In words: LTEA_HepaRG_ICAM1: Life Technologies and Expression Analysis (LTEA) Assay for Intercellular Adhesion Molecule 1 (ICAM1) using HepaRG (AID 2283507). In short, it runs like this:
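Readout is qRT-PCR mRNA level, normalized to three housekeeping genes and fitted bidirectionally against 0.5% DMSO vehicle. Human HepaRG cultures received compound for 48 h, top concentration 100 uM with half-log dilutions.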

Read-out in assay [18]: Interleukin 6 Receptor (IL6R), IL6R (gene 3570)
Put plainly: LTEA_HepaRG_IL6R: Life Technologies and Expression Analysis (LTEA) Assay for Interleukin 6 Receptor (IL6R) using HepaRG (AID 2283510). An outline of the steps:
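Readout is IL6R transcript level by TaqMan qRT-PCR, normalized to three housekeeping genes and fitted bidirectionally against 0.5% DMSO controls. Human HepaRG cells received chemicals for 48 h in serum-free induction medium, highest concentration 100 uM.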

Hypoxia-inducible factor 1-alpha (Homo sapiens), sequence (Q16665 whole entry, looked up): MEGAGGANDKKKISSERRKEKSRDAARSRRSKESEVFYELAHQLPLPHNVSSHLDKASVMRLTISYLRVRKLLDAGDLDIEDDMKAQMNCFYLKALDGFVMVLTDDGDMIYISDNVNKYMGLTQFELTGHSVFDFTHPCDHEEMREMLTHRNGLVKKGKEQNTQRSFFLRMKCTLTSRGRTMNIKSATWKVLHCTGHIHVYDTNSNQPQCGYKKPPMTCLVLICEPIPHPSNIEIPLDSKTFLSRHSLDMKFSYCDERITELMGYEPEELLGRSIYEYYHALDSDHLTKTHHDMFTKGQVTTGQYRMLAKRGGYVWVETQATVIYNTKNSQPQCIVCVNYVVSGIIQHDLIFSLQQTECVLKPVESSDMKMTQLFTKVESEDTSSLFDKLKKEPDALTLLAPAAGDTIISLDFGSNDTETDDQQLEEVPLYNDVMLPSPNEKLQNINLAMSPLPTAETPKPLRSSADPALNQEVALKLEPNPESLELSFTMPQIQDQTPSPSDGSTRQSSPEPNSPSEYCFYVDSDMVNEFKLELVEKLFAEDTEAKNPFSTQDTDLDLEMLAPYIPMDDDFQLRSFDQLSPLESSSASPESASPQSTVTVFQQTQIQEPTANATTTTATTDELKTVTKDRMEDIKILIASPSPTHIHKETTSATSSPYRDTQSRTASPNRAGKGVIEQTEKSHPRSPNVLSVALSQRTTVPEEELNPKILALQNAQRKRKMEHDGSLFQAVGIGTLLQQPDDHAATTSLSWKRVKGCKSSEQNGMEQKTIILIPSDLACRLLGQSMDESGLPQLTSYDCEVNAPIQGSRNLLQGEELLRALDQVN

On to `CCCCC(CC)COC(=O)c1ccc(C(=O)OCC(CC)CCCC)c(C(=O)OCC(CC)CCCC)c1` (stereo not drawn), for which the compound was called inactive (in [1]; in [2]; in [3]; in assay [4]; with HGF (gene 3082); in assay [5]). For the same compound, the result in assay [6], in assay [7], in [8], in [9], in [10] and in assay [11] was inactive. Besides, the outcome in assay [12] is “inactive”; in assay [13], “inactive”; in assay [14], “inactive”; with MYC, MYC (gene 4609) it was “inactive”; in [15], “inactive”; in assay [16] it was “inactive”.

By AC50 is commonly meant the concentration at which the activity in the assay is half-maximal. `CCCCCCCCn1sccc1=O`: the call in [1], in assay [2], in assay [3], in [5], in [6] and in assay [7] was inactive. For the same compound, the outcome was “inactive” in assay [8]; “inactive” in [9]; “inactive” in assay [10]; “inactive” in [12]; “inactive” with MYC, MYC (gene 4609); “inactive” in assay [15]. In addition, the AC50 in [4] was 84.8 µM (active); with HGF (gene 3082) it was 81.3 µM (active); in assay [11], 80.9 µM (active); in [13], 82.3 µM (active); in assay [14], 76.6 µM (active); in assay [16] it was 52 µM (active).

Consider `CCC[CH2][Sn]([Cl])([CH2]CCC)[CH2]CCC`, for which the outcome in [1] was “inactive”; in assay [17] it was “inactive”; in [12], “inactive”; with MYC, MYC (gene 4609) it was “inactive”; in assay [16], “inactive”. For the same compound, the half-maximal activity concentration (AC50) was 2.27 µM (active) in assay [2]; 2.07 µM (active) in assay [3]; 1.24 µM (active) in assay [4]; 50 µM (active) with HGF (gene 3082); 4.72 µM (active) in [5]; 2.29 µM (active) in [6]. The AC50 was 2.85 µM (active) in assay [8]; 0.297 µM (active) in assay [9]; 3.32 µM (active) in assay [10]; 1.46 µM (active) in [11]; 12.8 µM (active) in [13]; 1.73 µM (active) in [14]. Also, the AC50 in assay [15] is 1.87 µM (active).

On to `Nc1ccc([N+](=O)[O-])cc1`, for which the compound was classed as inactive (in assay [1]; in [2]; in [3]; in [4]; in the assay with HGF (gene 3082); in [5]). The result in assay [6], in [7], in [18], in [8], in assay [9] and in assay [10] was inactive. The outcome in [11] is “inactive”; in assay [12], “inactive”; in [13] it was “inactive”; in assay [14], “inactive”; with MYC, MYC (gene 4609), “inactive”; in [15], “inactive”. The call in assay [16] was inactive.
